For 16 molecules, binding signal results are on record in PMC12136788.

T1: UNK ZnF1-3 (human, UniProt Q9C0B0 31-174)
T1 sequence: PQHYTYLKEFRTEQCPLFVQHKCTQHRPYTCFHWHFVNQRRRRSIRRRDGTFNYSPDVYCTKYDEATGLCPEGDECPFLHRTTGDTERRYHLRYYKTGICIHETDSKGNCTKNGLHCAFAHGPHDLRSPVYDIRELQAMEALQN

B1: chr7:141441981:141441982:+_ENSG00000106028_ENST00000265304|hu_mus|hu_hu_hu_mus_False|1_8 (ssRNA)
RNA: GGGAGUUCUACAGUCCGACGAUCCUCAUGUCUUACAAACUGACGAAAUACCUGUAACACAGGUCUUCGAAACAUGGCUUCUGUUUUUCUUACAACCUAAUCUUUAGGCUUUUCCUAAAGGAAAGAAUAACCCGAGCAGCCCAGCAACAGAGGAUUGAGCAUCA
B2: chr11:46405157:46405158:+_ENSG00000110492_ENST00000395566|hu_hu|hu_hu_hu_mus_False|8_78 (ssRNA)
RNA: GGGAGUUCUACAGUCCGACGAUCCCCUCCCCACUUUGGGCACUUGGUGUGGGCGUGAAGGCAGGGCCGUGAUUGACAGAGCUGACAGGAAGACAAAAGGCACUGGUGGGUUAUAUCUUGGGCCUGUGAGAGGGAGGGGCUCCGCAACAGAGGAUUGAGCAUCA
B3: 52098632_52100650_1216_3pUTR_ENSG00000128872_ENST00000249700|human|control|control (ssRNA)
RNA: GGGAGUUCUACAGUCCGACGAUCUACCUUCGGUCUGCUUCAACUCUCUUCUUACGAACCAGGUCAUUAUUCUUUGUGAUGGCAGCUGCCACCCUUGUUCGUGGCCCUUGCUUGGUAAACUGGUAUCCAAACUUGAGGAUCCUUCAACAGAGGAUUGAGCAUCA
B4: chr5:121736274:121736275:+_ENSMUSG00000042744_ENSMUST00000119892|mus_mus|FALSE|FALSE (ssRNA)
RNA: GGGAGUUCUACAGUCCGACGAUCCUGGUGAAUGCACAUGGCGCCAACAUGGUGCAGUAACUGGUUUAUGACUUCAUUUGUGCUAAUGGCCUCUUCUUUGGGCUCGGUGAUGAUAUGGCUGACACCCAGUCUCUGGCACACGUACAACAGAGGAUUGAGCAUCA
B5: chr3:128198961:128198962:-_ENSG00000179348_ENST00000341105|hu_hu|motif|central (ssRNA)
RNA: GGGAGUUCUACAGUCCGACGAUCACUGGACCCAAAAAGAGUUUAAAAAUAAAACAAUUAACUCAUCAGCGAGUUAAGCCGGUGCAUUUUUUUAAUAUUUUUUCUUUUGUCUCAGAGUAGGAGGCGAGGGGGUUGAAGGGUUAGCAACAGAGGAUUGAGCAUCA
B6: chr12:48362563:48362564:+_ENSG00000134291_ENST00000256686|hu_hu|hu_hu_hu_mus_False|58_78 (ssRNA)
RNA: GGGAGUUCUACAGUCCGACGAUCUCCGUCAAGCCCUUCGAUAGACCCUUGCGGGGGUGGUAAAAACCACUUUGUAUUUCUAAAAAAAAGAAACGCCAAAAACUUUCCAAAAAGCGGGGGUGGGGUGAGGCGGGAGGGGGAGGUCAACAGAGGAUUGAGCAUCA
B7: 119691784_119693947_668_CDS_ENSG00000158290_ENST00000371322|human|control|control (ssRNA)
RNA: GGGAGUUCUACAGUCCGACGAUCGAGUUCUUCUAAAUUGUACUUAAUUGAAGUACUAUUCUGAAUAGCUUCCACUGCUUCUUUCAGUUUUUGCCAGGUUUCAUCUGUGUAGUUUUCUGGUAAUUUAGGCUUAUCUUUAAAGUUCAACAGAGGAUUGAGCAUCA
B8: chr2:129025431:129025432:+_ENSMUSG00000027397_ENSMUST00000028880|mus_mus|motif|central (ssRNA)
RNA: GGGAGUUCUACAGUCCGACGAUCUUGCCACAGUAGAUUCCAUUCUCUAGUGUAGUGGUUCUUUAAAUAAUAAGAGAAUUACGGAGCGGCUUUUGAGAUGUGUAAACGGAAUGAGGUAUCAAAAUGCUAUAAUAAAUAGUAUAUCAACAGAGGAUUGAGCAUCA
B9: chr17:55760890:55760891:+_ENSG00000153944_ENST00000284073|hu_mus|FALSE|FALSE (ssRNA)
RNA: GGGAGUUCUACAGUCCGACGAUCCAAUUUCAUAUGCAAUAUAAUACAGAAAGCAUGGCUGACCUUCAAUUUUAAAAAAAAAUGUAGUAAACUAUAUUGCUUUAUUCUUGAAGAUGCUGCUGCGGUGGGUGGAUGGCAGAGCGACAACAGAGGAUUGAGCAUCA
B10: 23376367_23376487_1679_3pUTR_ENSMUSG00000026158_ENSMUST00000027343|mouse|control|control (ssRNA)
RNA: GGGAGUUCUACAGUCCGACGAUCAUUUGAAAACACAUCCUAAAUGUAUUCUUUUAUUGGAUCUGGUCUUAAAACUUCUUAUUUAAUGUCCAAUUCAUUGUGAUCCAAAAUAAAAAGGCUUACAGCAAAAGUCACAGGUGGCCACAACAGAGGAUUGAGCAUCA
B11: chr10:71978566:71978567:-_ENSG00000180817_ENST00000373232|hu_hu|motif|central (ssRNA)
RNA: GGGAGUUCUACAGUCCGACGAUCUAAAGGGUCCUUUGUAGCAAUCUCCAUUUUUGCAUUAGACCAGCGUGGUACUUCAACGGCCAUGUGAAACACAUCCUUAUCUGCAUAAAUUGGAAUAUCAUGAAAUGGAGAUAUAUAUUGCAACAGAGGAUUGAGCAUCA
B12: chr14:105235747:105235748:-_ENSG00000142208_ENST00000407796|hu_hu|FALSE|FALSE (ssRNA)
RNA: GGGAGUUCUACAGUCCGACGAUCACUUUUAUUGAAGAAUUUGGAGGGAAGGUUCCAUAUUAUAUUAUAAUAGUAAAAAUACUAAAGUUGAAUGUUGUAAAAAAACGCCGUGGUGCAGCGGCAGCGGCAGCGUCUGGCCAGGAGCAACAGAGGAUUGAGCAUCA
B13: chr2:151326667:151326668:-_ENSG00000115963_ENST00000263895|hu_hu|FALSE|FALSE (ssRNA)
RNA: GGGAGUUCUACAGUCCGACGAUCUUUAUUUGUCUUAUUUACACAUGCCAAGGUGGCAACGUGAAAAAUGUCUCUGACGCUAUUUUCCGACUGUAAAGCUGAGCAUUCGAUAUAAGUAGCUGCUCCAAUCUGUUUGGCCAUAUUCAACAGAGGAUUGAGCAUCA
B14: chr14:21319500:21319501:-_ENSMUSG00000021816_ENSMUST00000161445|mus_hu|motif|central (ssRNA)
RNA: GGGAGUUCUACAGUCCGACGAUCGAGUUGUAUUCCAGGGCAUGAGGGAAGCAGGCCACCAAAGUAAAGGGAAAUACCAAACGGCAGUGGCAAUCAAUACAGGUCAAUAAUUGUGAAAAAUUAGCACAUGGUUCCAUUUAGUUUCAACAGAGGAUUGAGCAUCA
B15: chr14:105235747:105235748:-_ENSG00000142208_ENST00000407796|hu_mus|FALSE|FALSE (ssRNA)
RNA: GGGAGUUCUACAGUCCGACGAUCGAAAAGCAAUUUUUAUUGAAUUUGGAGGGACAGUUUCUUAUUAUAAUAGUAAAAAUGCUGAAGCUGAAUGUUGUAAAAAACGACAUGGUGCAGCAAUGGCCAGCGUCUGGCCGGGAGGGGCAACAGAGGAUUGAGCAUCA
B16: chr14:105235747:105235748:-_ENSG00000142208_ENST00000407796|hu_hu|motif|central (ssRNA)
RNA: B12 RNA with U82G, A83G

Where a chain is given by its changes, count along the chain named. The full ranking holds about 24,000 sequences; the median of “enrichment r” is about 0.99, and the highest 2% start at about 3.7. For the sample, the highest values were picked, then their nearest neighbours and some sequences at random.

The assay addresses T1, UNK ZnF1-3. Briefly: nsRBNS (natural sequence RNA bind-n-seq); RBNS binding buffer (assumed for nsRBNS): 25 mM Tris pH 7.5, 150 mM KCl, 3 mM MgCl2, 0.01% Triton X-100, 500 ug/ml BSA, 20 U/ml SUPERase-In, 4 C; UNK is unkempt and MSI1 is Musashi-1; names of the RNAs are library labels; protein concentration not given here; high values mean tight binding.
In the case of B1, the binding signal stood at 0.751 enrichment R.

B2 registered a binding signal of 2.15 enrichment R.

Take B3: the binding signal worked out at 0.553 enrichment R.

Molecule B4 returned a binding signal of 0.813 enrichment R.

Molecule B5 had a binding signal of 1.54 enrichment R.

For B6, the binding signal worked out at 3.57 enrichment R.

Take B7: the binding signal was 0.363 enrichment R.

B8 came in with a binding signal of 1.26 enrichment R.

In turn, B9 showed a binding signal of 1.14 enrichment R.

As for B10, the binding signal came to 0.637 enrichment R.

Take B11: the binding signal stood at 0.593 enrichment R.

In turn, B12 had a binding signal of 7.85 enrichment R.

In turn, B13 displayed a binding signal of 0.818 enrichment R.

In the case of B14, the binding signal was found to be 2.39 enrichment R.

In turn, B15 gave a binding signal of 4.04 enrichment R.

Consider B16, for which the binding signal was found to be 5.41 enrichment R.
